About 83,000 compounds went through this panel and 20% of them were active in at least one assay; those are over-represented in the sample as a whole.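 Results are percent growth after 48 hours of single-concentration exposure. 100 means growth as in untreated cells, lower positive values show inhibition; negative values down to -100 show cell death.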 Unmarked numbers belong to inactive results. The source made the active and inactive calls.
What follows are compounds tested on HOP-92 NSCLC (assay: NCI-60 one-dose screen, 48 h (100 = growth as untreated, 0 = no growth, -100 = all killed)). Details: 10 µM unless noted.
Procedure: Growth inhibition of the HOP-92 human Non-Small Cell Lung tumor cell line is measured as a screen for anti-cancer activity. Cells are grown in 96 well plates and exposed to the test compound for 48 hours. Compounds are tested at a single concentration, which is 10^-5 M for most compounds. The reported endpoint is percent growth (GI% or GIPRCNT), where numbers from 0 - 100% represent growth inhibition, and numbers from -100% - 0 represent cell death. For example, a value of 40 represents 60% growth inhibition. A value of 0 means no net growth occurred over the course of the experiment. A value of -40 indicates 40% of cells at the beginning of the experiment died by the end of the experiment. A value of -100 means all cells are dead at the end of the experiment.
NCI-60 Human Tumor Cell Lines Screen was performed using the standard one-dose NCI protocol, which is described in more detail at https://dtp.cancer.gov/discovery_development/nci-60/default.htm.
Compounds with GIPRCNT values below 10 were considered active. Activity score was based on GIPRCNT using the following formula: […]
Score is 0 for GIPRCNT values of 100 or above, 50 for GIPRCNT values of 0, and 100 for GIPRCNT values of -100.

Q: For `COc1ccc(C(=O)Nc2cccc(C3CCc4c(cc(OC)c(OC)c4OC)O3)c2)cc1` (stereo not given), which growth is on record?
A: 61.3%

Q: Which growth does the source give for `Cc1ccc(S(=O)(=O)Nn2c3c(cc(-c4nc5ccccc5s4)c2=O)CCCCCC3)cc1` here?
A: 85.4%

Q: For `O=S(=O)(NCCCNc1nccc(-c2c(-c3cccc(F)c3)nc3sccn23)n1)c1cccc(F)c1`, which growth is on record?
A: 74.8%

Q: `Cc1ccc(-n2nc3c(c(C#N)c2=O)CC(c2ccccc2[N+](=O)[O-])C([N+](=O)[O-])=C3O)cc1` (stereo not given) was tested. Which growth did it give?
A: 88.5%

Q: For `CCOc1ccc(Nc2nc(-c3ccc4c(c3)NC(=O)CO4)cs2)cc1`, which growth is on record?
A: 87.3%

Q: Which growth does the source give for `Cc1ccc(S(=O)(=O)NNC(=O)/C(=C\c2ccc(Cl)cc2)c2nc3ccccc3s2)cc1` here?
A: 87.3%

Q: With `CCCNC(=O)Oc1ccc(/C(=C(\C)c2ccccc2)c2ccc(OCCCN(C)C)cc2)cc1` as the compound, how does the growth read?
A: 68.2%

Q: Which growth does the source give for `O=C1/C=C/[C@@H](O)[C@@H]2C[C@@H](O)C[C@H]2/C=C/CCC[C@H](CCc2cccc3ccccc23)O1` here?
A: 46.5%

Q: How did the growth turn out when `COc1ccc(C(=O)c2nc3ccccc3n2CC(=O)c2ccc(Cl)cc2)cc1` was run?
A: 54.4%

Q: How did the growth turn out when `Cc1cc(C(=O)/C=C/c2ccc[nH]2)ccc1-n1ccc(C(F)(F)F)n1` was run?
A: 104%

Q: `C[C@@H](Nc1ncnc2ccc(-c3cnc(N)nc3)cc12)c1ccc(F)cc1` was tested. Which growth did it give?
A: 49.6%

Q: With `NC(=NCc1ccccc1)C(N=Nc1ccccc1)C(=O)NCc1ccccc1` (stereo not given) as the compound, how does the growth read?
A: 99%

Q: `O=C1Nc2ccccc2/C1=C\c1c(-c2ccccc2)nc2ccccn12` was tested. Which growth did it give?
A: 66.6%

Q: How did the growth turn out when `COc1ccc(CC(C)=C(c2ccc(OCCN3CCCCCC3)cc2)c2ccc(OCCN3CCCCCC3)cc2)cc1` was run?
A: -73.7% (active)

Q: With `CC(C)(C)[Si](C)(C)OC1[C@@H](O[Si](C)(C)C(C)(C)C)[C@@H](CNC(=O)NC(=O)CCl)O[C@H]1n1cnc2c(NC(=O)Nc3ccccc3)ncnc21` (stereo not given in full) as the compound, how does the growth read?
A: -74% (active)

Q: How did the growth turn out when `C=C(C)[C@@H]1CC[C@]2(C(=O)N3CCN(C)CC3)CC[C@]3(C)[C@H](CC[C@@H]4[C@@]5(C)C/C(=C/c6cccnc6)C(=O)C(C)(C)[C@@H]5CC[C@]43C)[C@@H]12` was run?
A: 52.8%

Q: With `Cc1nnc2c(Cc3ccccc3)nc3ccccc3n12` as the compound, how does the growth read?
A: 82.4%

Q: With `CC1(C)CC[C@]2(C(=O)O)CC[C@]3(C)C(=CC[C@@H]4[C@@]5(C)Cc6c([nH]c7ccccc67)C(C)(C)[C@@H]5CC[C@]43C)[C@@H]2C1` as the compound, how does the growth read?
A: 60.3%

Q: Which growth does the source give for `Cc1ccc(-n2cc(-c3ccccc3)c3c2N=NN2CCN=C32)cc1` here?
A: 102%

Q: With `O=S(=O)(NCCNc1nccc(-c2c(-c3cccc(F)c3)nc3sccn23)n1)c1ccccc1` as the compound, how does the growth read?
A: 51.5%

Q: `O=C(/C(=C\c1ccc([N+](=O)[O-])cc1)S(=O)Cc1ccc(F)cc1)c1ccc(F)cc1` (stereo not given) was tested. Which growth did it give?
A: 65.2%

Q: For `c1ccc(-c2c(-c3ccccc3)[n+](Cc3ccc4ccccc4c3)c(-c3cccc4ccccc34)n2Cc2ccc3ccccc3c2)cc1`, which growth is on record?
A: -53.9% (active)

Q: `O=C(Cc1ccc(/C=C/C(=O)c2nccs2)cc1)Nc1ccccc1` was tested. Which growth did it give?
A: 91.3%

Q: How did the growth turn out when `CN(C)CCC(=O)c1ccc([N+](=O)[O-])cc1` was run?
A: 89.2%

Q: Which growth does the source give for `CCCCCCCCO/N=C\c1c2c(O)c3c(O)c(C)c4c(c3c1O)C(=O)C(C)(O/C=C\C(OC)C(C)C(OC(C)=O)C(C)C(O)C(C)C(O)C(C)/C=C\C=C(\C)C(=O)N2)O4` (stereo not given) here?
A: -4.97% (active)

Q: How did the growth turn out when `O=C(CSc1nc2ccccc2[nH]1)NCc1ccccc1` was run?
A: 105%

Q: For `O=c1ccc(-c2nc(N3CCOCC3)c3ccccc3n2)c[nH]1`, which growth is on record?
A: 103%

Q: How did the growth turn out when `CC(C)N1C(=O)/C(=C2\SC(=S)N(C(C)C)C2=O)SC1=S` was run?
A: 72.3%

Q: `Cc1ncc(C(=O)Nc2ccc(CN3CCN(C)CC3)c(C(F)(F)F)c2)cc1C#Cc1cnc(N)cc1C#N` was tested. Which growth did it give?
A: 17.3%

Q: For `Cc1cc2c(c(C)c1Cl)C(=O)/C(=C/c1ccc(O)c(O)c1)O2`, which growth is on record?
A: 90.2%

Q: For `COc1cc(/C(C)=C(\c2ccc(Cl)cc2)c2ccc(OCCN3CCCC3)cc2)ccc1F`, which growth is on record?
A: 52.4%

Q: For `Nc1c(C(=O)Nc2cccc3cnccc23)sc2nc3c(cc12)C(=O)CCC3`, which growth is on record?
A: 80.5%

Q: Which growth does the source give for `O=C(Nc1ccccc1)Nc1ccc2cc3ccc(NC(=O)Nc4ccccc4)cc3nc2c1` here?
A: 87.6%

Q: Which growth does the source give for `Fc1ccc2c(-c3cncn3CCc3ccccc3)c[nH]c2c1` here?
A: 65%

Q: Which growth does the source give for `COc1cc2c(c(O)c1Br)C(=O)c1c(O)cc(C[C@H](C)O)cc1[C@H]2[C@H]1c2cc(C[C@H](C)O)cc(O)c2C(=O)c2c1cc(OC)c(Br)c2O` here?
A: -21.3% (active)

Q: `CC1=C(C(=O)/C=C/c2c[nH]c3ccccc23)C(c2ccccc2)NC(=S)N1` (stereo not given) was tested. Which growth did it give?
A: 90.1%

Q: With `CC(=O)OC[C@]12CC[C@@H](C(=O)CBr)[C@@H]1[C@H]1CC[C@@H]3[C@@]4(C)CC[C@H](OC(C)=O)C(C)(C)[C@@H]4CC[C@@]3(C)[C@]1(C)CC2` as the compound, how does the growth read?
A: 96%

Q: Which growth does the source give for `CC(=O)Nc1cccc(-c2ccc3c(c2)NC(=O)/C3=C\c2ccc[nH]2)c1` here?
A: 80.8%

Q: `COC(=O)C1=C(C(=O)ON)C2C=CC1(C(Cc1ccccc1)Nc1ccccc1)O2` (stereo not given) was tested. Which growth did it give?
A: 46.5%

Q: How did the growth turn out when `Cc1ccc(-c2csc(NC(=O)CSc3nc(-c4ccccc4)cc(=O)[nH]3)n2)cc1` was run?
A: 82.5%
